This note sets out measurements from PubChem BioAssay (EPA / NIEHS).

Active and inactive are the calls of the source. How the source made its calls: active means hit-call score of the fitted dose curve at least 0.9, where 1 is the maximum; inactive means score below 0.9.

Holding throughout (conditions): mRNA level, 48 h; actives raise or lower the signal
Read-out in assay [1]: Cyclin D1 (CCND1), CCND1 (gene 595)
The assay is described as follows: LTEA_HepaRG_CCND1: Life Technologies and Expression Analysis (LTEA) Assay for Cyclin D1 (CCND1) using HepaRG (AID 2283451).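 On AC50: TaqMan qRT-PCR transcript level normalised to ACTB GAPDH and POLR2A housekeeping genes.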 An outline of the steps:
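Differentiated human HepaRG cells in serum-free induction medium were exposed 48 h to eight half-log concentrations up to 100 uM in 0.5% DMSO; mRNA quantified by TaqMan qRT-PCR, normalized to ACTB, GAPDH, POLR2A, fitted bidirectionally versus DMSO.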

Read-out in assay [2]: catalase (CAT), CAT (gene 847)
Kind of assay: LTEA_HepaRG_CAT: Life Technologies and Expression Analysis (LTEA) Assay for catalase (CAT) using HepaRG (AID 2283452).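 On AC50: TaqMan qRT-PCR signal normalized to ACTB GAPDH and POLR2A housekeeping genes.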 An outline of the steps:
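Differentiated HepaRG cells in serum-free induction medium were dosed 48 h in duplicate, eight half-log concentrations from 100 uM in 0.5% DMSO. Transcript measured by TaqMan qRT-PCR, normalised to ACTB/GAPDH/POLR2A, fitted bidirectionally against DMSO.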

Read-out in assay [3]: flavin-containing dimethylaniline monooxygenases 3 (FMO3), FMO3 (gene 2328)
The assay is described as follows: LTEA_HepaRG_FMO3: Life Technologies and Expression Analysis (LTEA) Assay for flavin-containing dimethylaniline monooxygenases 3 (FMO3) using HepaRG (AID 2283453). An outline of the steps: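 Differentiated HepaRG cells in serum-free induction medium, exposed 48 h in duplicate to 8 half-log concentrations up to 100 uM in 0.5% DMSO. FMO3 mRNA by qRT-PCR, normalized to ACTB, GAPDH, POLR2A; bidirectional fit vs DMSO.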

Read-out in assay [4]: Cytochrome P450 (CYP1A1), CYP1A1 (gene 1543)
The assay is described as follows: LTEA_HepaRG_CYP1A1: Life Technologies and Expression Analysis (LTEA) Assay for Cytochrome P450 (CYP1A1) using HepaRG (AID 2283454). An outline of the steps: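 Differentiated HepaRG cells in serum-free induction medium were exposed in duplicate for 48 h to eight half-log concentrations up to 100 uM in 0.5% DMSO. CYP1A1 mRNA was quantified by TaqMan qRT-PCR, normalized to ACTB, GAPDH and POLR2A.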

Read-out in assay [5]: CFLAR gene, CFLAR (gene 8837)
The assay is described as follows: LTEA_HepaRG_CFLAR: Life Technologies and Expression Analysis (LTEA) Assay for CFLAR gene using HepaRG (AID 2283455). The essentials:
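HepaRG cells were plated for 48 h, switched to serum-free induction medium, then exposed in duplicate for 48 h to 8 concentrations (top 100 uM, half-log steps, 0.5% DMSO). CFLAR mRNA was measured by qRT-PCR, normalized to ACTB, GAPDH and POLR2A.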

Read-out in assay [6]: Forkhead box O1 (FOXO1), FOXO1 (gene 2308)
Kind of assay: LTEA_HepaRG_FOXO1: Life Technologies and Expression Analysis (LTEA) Assay for Forkhead box O1 (FOXO1) using HepaRG (AID 2283456). An outline of the steps:
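Differentiated human HepaRG cells in serum-free induction medium were exposed in duplicate for 48 h to eight half-log concentrations (top 100 uM, 0.5% DMSO). FOXO1 mRNA was measured by TaqMan qRT-PCR, normalised to ACTB, GAPDH and POLR2A, and fitted bidirectionally against DMSO.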

Read-out in assay [7]: growth arrest and DNA damage 45 (GADD45A), GADD45A (gene 1647)
Kind of assay: LTEA_HepaRG_GADD45A: Life Technologies and Expression Analysis (LTEA) Assay for growth arrest and DNA damage 45 (GADD45A) using HepaRG (AID 2283458). The essentials:
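Cells plated and cultured 48 h, switched to serum-free induction medium, then dosed for 48 h (100 uM top, half-log dilutions, 0.5% DMSO). RNA was isolated and transcript measured by Fluidigm qRT-PCR.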

Read-out in assay [8]: Forkhead box O3 (FOXO3), FOXO3 (gene 2309)
The assay is described as follows: LTEA_HepaRG_FOXO3: Life Technologies and Expression Analysis (LTEA) Assay for Forkhead box O3 (FOXO3) using HepaRG (AID 2283459). An outline of the steps:
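Differentiated human HepaRG cells in serum-free induction medium were exposed in duplicate for 48 h to eight half-log concentrations up to 100 uM in 0.5% DMSO. FOXO3 mRNA was quantified by qRT-PCR, normalized to ACTB, GAPDH and POLR2A, with bidirectional fitting versus DMSO.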

Read-out in assay [9]: ABC Transporter (ABCB1), ABCB1 (gene 5243)
The assay is described as follows: LTEA_HepaRG_ABCB1: Life Technologies and Expression Analysis (LTEA) Assay for ABC Transporter (ABCB1) using HepaRG (AID 2283460). The essentials: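 Differentiated human HepaRG cells, plated 48 h then switched to serum-free induction medium, were exposed in duplicate to eight half-log concentrations up to 100 uM in 0.5% DMSO for 48 h. ABCB1 mRNA was measured by TaqMan qRT-PCR, normalized to ACTB/GAPDH/POLR2A.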

One may read the AC50 as the concentration at which the activity in the assay is half-maximal.

Take `N#Cc1nn(-c2c(Cl)cc(C(F)(F)F)cc2Cl)c(N)c1S(=O)C(F)(F)F` (configuration not stated): the AC50 in assay [1] was 83.4 µM (active); in assay [2], 29.5 µM (active); in [3], 54.9 µM (active); in [4], 14.9 µM (active); in [5], 50.2 µM (active); in assay [6], 87.4 µM (active). Besides, the AC50 was 74.2 µM (active) in assay [7] and 11.4 µM (active) in assay [9]. The call in assay [8] was inactive.
As to `CCNc1nc(Cl)nc(NCC)n1`, the compound was classed as inactive in assay [1], in assay [2], in assay [3], in assay [5], in assay [6] and in assay [7]. The outcome in assay [8] and in assay [9] was inactive. Also, the AC50 in [4] was 21.4 µM (active).
Consider `COP(N)(=O)SC` (configuration not stated), for which the compound was called inactive in assay [1], in [2], in [3], in assay [4], in [5] and in assay [6]. For the same compound, the compound was called inactive in assay [7], in [8] and in assay [9].
For `CC(C)C1(C)N=C(c2nc3ccccc3cc2C(=O)O)NC1=O` (configuration not stated), the call in assay [1], in assay [2], in assay [3], in assay [5], in [6] and in assay [7] was inactive. Further, the outcome in assay [8] and in [9] was inactive. Besides, in assay [4], the AC50 was 34.6 µM (active).
Take `N#Cc1cc(Br)c(O)c(Br)c1`: the AC50 in assay [1] is 10.4 µM (active); in assay [2], 9.54 µM (active); in assay [3], 12.7 µM (active); in assay [4], 73.6 µM (active); in [5], 10 µM (active); in [6], 40 µM (active). Further, the AC50 in assay [7] was 72.5 µM (active); in [8] it was 13.7 µM (active); in [9] it was 12.1 µM (active).
Regarding `CS/C(C)=N/OC(=O)N(C)SN(C)C(=O)O/N=C(\C)SC`, the result in assay [1], in [2], in assay [3], in assay [4], in assay [5] and in [6] was inactive. Moreover, the outcome in assay [7], in assay [8] and in [9] was inactive.
As to `COC(=O)c1ccccc1C(=O)OC`, the result in [1], in assay [2], in [3], in assay [4], in assay [5] and in [6] was inactive. Further, the result in assay [7], in assay [8] and in assay [9] was inactive.
With `CCc1nn(C)c(C(=O)NCc2ccc(C(C)(C)C)cc2)c1Cl`, the AC50 in [1] was 0.382 µM (active); in assay [2], 6.22 µM (active); in assay [3], 14.2 µM (active); in assay [5], 30.6 µM (active); in [6], 0.484 µM (active); in assay [7], 12 µM (active). The result in assay [4], in assay [8] and in assay [9] was inactive.
Consider `Fc1ccc(Oc2ccnc3cc(Cl)cc(Cl)c23)cc1`, for which the outcome in assay [1], in assay [2], in assay [5], in assay [6], in [7] and in assay [8] was inactive. The call in assay [9] was inactive. For the same compound, the results for the concentration at half-maximal activity (AC50) in [3] and in assay [4] were 85.8 µM (active) and 24 µM (active), respectively.
As to `CCCCNC(=O)OCC#CI`, the compound was called inactive in [1], in [2], in assay [5], in [6], in assay [7] and in assay [8]. Also, in assay [9], the outcome was inactive. For the same compound, the AC50 in assay [3] and in assay [4] was 50 µM (active) throughout.
Regarding `COc1ccc(C(c2ccc(OC)cc2)C(Cl)(Cl)Cl)cc1`, the result in assay [1], in assay [5], in assay [6], in assay [7], in assay [8] and in assay [9] was inactive. For the same compound, the values for the AC50 in [2], in assay [3] and in assay [4] were 89.1 µM (active), 79.5 µM (active) and 22.6 µM (active), respectively.
Consider `COC(=O)N(OC)c1ccccc1COc1ccn(-c2ccc(Cl)cc2)n1`, for which the compound was classed as inactive in [1], in assay [5] and in [8]. The concentration at half-maximal activity (AC50) in assay [2] is 68.4 µM (active); in assay [3], 75.7 µM (active); in [4] it was 13 µM (active); in assay [6] it was 50 µM (active); in assay [7], 60 µM (active); in assay [9], 11.6 µM (active).
Turning to `CC(Oc1ccc(Cl)cc1Cl)C(=O)O` (configuration not stated), the compound was classed as inactive in [1], in assay [2], in assay [3], in assay [5], in assay [6] and in assay [7]. Also, the compound was called inactive in [8] and in [9]. Moreover, the AC50 in assay [4] is 50 µM (active).
In the case of `CNC(=S)S`, the compound was classed as inactive in assay [1], in assay [2], in assay [3], in [5], in assay [6] and in assay [7]. In addition, the call in [8] and in assay [9] was inactive. In assay [4], the AC50 was 50 µM (active).
For `CON(C)C(=O)Nc1ccc(Cl)c(Cl)c1`, the AC50 is 26.6 µM (active) in [1], 50 µM (active) in assay [3], 72.7 µM (active) in assay [4] and 13.4 µM (active) in [8]. Further, the compound was classed as inactive in assay [2], in assay [5], in [6], in assay [7] and in assay [9].
On to `O=C(O)COc1nc(Cl)c(Cl)cc1Cl`, for which the outcome in assay [1], in [2], in [3], in [5], in [6] and in assay [7] was inactive. Besides, the compound was called inactive in assay [8] and in assay [9]. Besides, the AC50 in [4] was 51 µM (active).
Turning to `C=CC1(C)OC(=O)N(c2cc(Cl)cc(Cl)c2)C1=O` (configuration not stated), the result in assay [1], in assay [2], in assay [3], in assay [5], in assay [6] and in [7] was inactive. The outcome in assay [8] was inactive. Further, the figures for the AC50 in [4] and in assay [9] were 24.6 µM (active) and 9.71 µM (active), respectively.
As to `COC(=O)C=C(C)OP(=O)(OC)OC`, the compound was called inactive in [1], in [2], in assay [3], in assay [4], in [5] and in assay [6]. Moreover, the outcome in assay [7], in [8] and in [9] was inactive.
